According to the supplement of paper PMC6279402:
Counter-ions that a name gives are not always drawn. ± gives the standard deviation of the averaged measurements.

Test system: A549
Test: relative viability (normalised to negative control = 1, bortezomib = 0) (fraction); higher = less cytotoxic
Conditions: inflammatory serum-free RHB-A with cytokines + LPS; 5 d + 24 h CellTiter-Blue; compound 30 nM; GSK126 pretreatment: 5 uM GSK126

Row | SMILES | relative viability
1 | CCS(=O)(=O)Nc1ccc2[nH]c(O)c(C(=Nc3ccc(CN4CCCCC4)cc3)c3ccccc3)c2c1 [Hesperadin] | 0.652 ± 0.13
2 | Cc1ccc(C(=O)Nc2cccc(C(F)(F)F)c2)cc1Nc1nc(-c2cccnc2)nc2c1cnn2C | 0.992 ± 0.12
3 | O=NN(CCCl)C(=O)NC1CCCCC1 [Lomustine, CCNU; Lomustine] | 0.967 ± 0.15
4 | Nc1nc2[nH]cnc2c(=S)[nH]1 [Thioguanine] | 0.978 ± 0.039
5 | C#Cc1cccc(Nc2ncnc3cc(OCCOC)c(OCCO)cc23)c1 [OSI-420 (Desmethyl Erlotinib)] | 0.944 ± 0.086
6 | COc1cc2nccc(Oc3ccc(NC(=O)Nc4cc(C)on4)c(Cl)c3)c2cc1OC [AV-951(Tivozanib)] | 0.919 ± 0.12
7 | COc1cc(Nc2ncc3c(n2)-c2ccc(Cl)cc2C(c2c(F)cccc2OC)=NC3)ccc1C(=O)O | 0.804 ± 0.087
8 | CCC1=C[C@@H]2CN(C1)Cc1c([nH]c3ccccc13)[C@@](C(=O)OC)(c1cc3c(cc1OC)N(C)[C@H]1[C@@](O)(C(=O)OC)[C@H](OC(C)=O)[C@]4(CC)C=CCN5CC[C@]31[C@@H]54)C2 [Vinorelbine tartrate] | 0.403 ± 0.049
9 | CNC(=O)c1ccc(C)c(-n2c(C)cc(OCc3ccc(F)cc3F)c(Br)c2=O)c1 | 1.15 ± 0.17
10 | O=C(NC1CCNCC1)c1n[nH]cc1NC(=O)c1c(Cl)cccc1Cl | 0.969 ± 0.17
11 | COc1cccc(-c2cc(=O)c3ccccc3o2)c1N | 0.734 ± 0.07
12 | Oc1ccc(-c2nc(-c3ccc(F)cc3)c(-c3ccncc3)[nH]2)cc1 | 1.08 ± 0.13
13 | O=C(NOC[C@H](O)CO)c1ccc(F)c(F)c1Nc1ccc(I)cc1F | 0.213 ± 0.035
14 | O=c1cc(N2CCOCC2)oc2c(-c3ccccc3)cccc12 | 0.773 ± 0.033
15 | COc1ccc(-c2cc3c(C)nc(N)nc3n(C3CCC(OCCO)CC3)c2=O)cn1 (centres undefined) | 0.617 ± 0.071
16 | O=c1c(O)c(-c2ccc(O)c(O)c2)oc2cc(O)cc(O)c12 [QUERCETIN; Quercetin(Sophoretin); Quercetin dihydrate] | 0.89 ± 0.032
17 | CC(C)(C)c1cnc(CSc2cnc(NC(=O)C3CCNCC3)s2)o1 | 0.859 ± 0.1
18 | CN(C)c1ccc(-c2nc3ncc(Cl)c(N4CCN(CC(=O)Nc5nccs5)CC4)c3[nH]2)cc1 | 0.997 ± 0.11
19 | Clc1ccc(C2(c3ccc(-c4cn[nH]c4)cc3)CCNCC2)cc1 | 0.706 ± 0.086

Row | SMILES | relative viability
20 | Cc1ccc([N+](=O)[O-])cc1S(=O)(=O)N(C)/N=C/c1cnc2ccc(Br)cn12 [PIK-75 Hydrochloride] | 0.0451 ± 0.0082
21 | C=CC(=O)Nc1cccc(Oc2nc(Nc3ccc(N4CCN(C)CC4)cc3)ncc2Cl)c1 | 0.802 ± 0.067
22 | O=C(CCCCCCC(=O)Nc1ccccc1)NO [Vorinostat; SAHA] | 0.83 ± 0.15
23 | CNC(=O)c1cc(COc2nnc(Nc3ccc(Cl)cc3)c3ccoc23)ccn1 [Telatinib (BAY 57-9352)] | 0.896 ± 0.11
24 | Nc1nc(N)c2nc(-c3cccc(O)c3)c(-c3cccc(O)c3)nc2n1 | 0.719 ± 0.028
25 | Nc1ccn([C@@H]2O[C@H](CO)[C@@H](O)[C@@H]2O)c(=O)n1 | 0.833 ± 0.016
26 | CNC(=O)c1cc(Oc2ccc(NC(=O)Nc3cc(C(C)(C)C)nn3-c3ccc4ncccc4c3)c(F)c2)ccn1 [DCC-2036 (Rebastinib)] | 1.37 ± 0.1
27 | N#Cc1ccc(C(c2ccc(C#N)cc2)n2cncn2)cc1 [Letrozole] | 0.756 ± 0.011
28 | Cc1ccc(NC(=O)c2cccc(N(C)C)c2)cc1NC(=O)c1ccc(O)cc1 | 0.965 ± 0.086
29 | O=C(Nc1c[nH]nc1-c1nc2ccc(CN3CCOCC3)cc2[nH]1)NC1CC1 | 0.71 ± 0.039
30 | Cn1cc(-c2ccc3nnc(Sc4ccc5ncccc5c4)n3n2)cn1 | 0.807 ± 0.056
31 | Nc1ncnc2c1c(-c1cnc3[nH]ccc3c1)nn2C1CCCC1 | 0.767 ± 0.06
32 | CCc1cccc(CC)c1NC(=O)N1Cc2[nH]nc(NC(=O)c3ccc(N4CCN(C)CC4)cc3)c2C1 | 0.891 ± 0.14
33 | O=C1NC(=O)/C(=C/c2ccc3c(c2)OC(F)(F)O3)S1 | 0.939 ± 0.15
34 | CC(C)(C)Cn1c(N)nc2ccc(-c3[nH]c(C(C)(C)C)nc3-c3ccc(F)cc3)nc21 | 1.11 ± 0.14
35 | CN(C)Cc1cccc(N=C(c2ccccc2)c2c(O)[nH]c3cc(C(N)=O)ccc23)c1 | 0.984 ± 0.17
36 | C#Cc1cccc(Nc2ncnc3cc(OCCOC)c(OCCOC)cc23)c1 | 0.81 ± 0.083
37 | O=c1ncn2nc(Sc3ccc(F)cc3F)ccc2c1-c1c(Cl)cccc1Cl | 0.831 ± 0.12

Same assay, conditions: inflammatory serum-free RHB-A with cytokines + LPS; 5 d + 24 h CellTiter-Blue; compound 30 nM; GSK126 pretreatment: none (vehicle)

Row | SMILES | relative viability
38 | CCS(=O)(=O)Nc1ccc2[nH]c(O)c(C(=Nc3ccc(CN4CCCCC4)cc3)c3ccccc3)c2c1 [Hesperadin] | 0.598 ± 0.063
39 | Cc1ccc(C(=O)Nc2cccc(C(F)(F)F)c2)cc1Nc1nc(-c2cccnc2)nc2c1cnn2C | 0.959 ± 0.17
40 | O=NN(CCCl)C(=O)NC1CCCCC1 [Lomustine, CCNU; Lomustine] | 0.973 ± 0.15
41 | Nc1nc2[nH]cnc2c(=S)[nH]1 [Thioguanine] | 0.929 ± 0.043
42 | C#Cc1cccc(Nc2ncnc3cc(OCCOC)c(OCCO)cc23)c1 [OSI-420 (Desmethyl Erlotinib)] | 0.91 ± 0.05
43 | COc1cc2nccc(Oc3ccc(NC(=O)Nc4cc(C)on4)c(Cl)c3)c2cc1OC [AV-951(Tivozanib)] | 0.927 ± 0.12
44 | COc1cc(Nc2ncc3c(n2)-c2ccc(Cl)cc2C(c2c(F)cccc2OC)=NC3)ccc1C(=O)O | 0.821 ± 0.044
45 | CCC1=C[C@@H]2CN(C1)Cc1c([nH]c3ccccc13)[C@@](C(=O)OC)(c1cc3c(cc1OC)N(C)[C@H]1[C@@](O)(C(=O)OC)[C@H](OC(C)=O)[C@]4(CC)C=CCN5CC[C@]31[C@@H]54)C2 [Vinorelbine tartrate] | 0.444 ± 0.021
46 | CNC(=O)c1ccc(C)c(-n2c(C)cc(OCc3ccc(F)cc3F)c(Br)c2=O)c1 | 0.936 ± 0.17
47 | O=C(NC1CCNCC1)c1n[nH]cc1NC(=O)c1c(Cl)cccc1Cl | 0.924 ± 0.074
48 | COc1cccc(-c2cc(=O)c3ccccc3o2)c1N | 0.794 ± 0.057
49 | Oc1ccc(-c2nc(-c3ccc(F)cc3)c(-c3ccncc3)[nH]2)cc1 | 0.954 ± 0.13
50 | O=C(NOC[C@H](O)CO)c1ccc(F)c(F)c1Nc1ccc(I)cc1F | 0.291 ± 0.011
51 | O=c1cc(N2CCOCC2)oc2c(-c3ccccc3)cccc12 | 0.819 ± 0.048
52 | COc1ccc(-c2cc3c(C)nc(N)nc3n(C3CCC(OCCO)CC3)c2=O)cn1 (centres undefined) | 0.634 ± 0.063
53 | O=c1c(O)c(-c2ccc(O)c(O)c2)oc2cc(O)cc(O)c12 [QUERCETIN; Quercetin(Sophoretin); Quercetin dihydrate] | 0.911 ± 0.052
54 | CC(C)(C)c1cnc(CSc2cnc(NC(=O)C3CCNCC3)s2)o1 | 0.811 ± 0.056
55 | CN(C)c1ccc(-c2nc3ncc(Cl)c(N4CCN(CC(=O)Nc5nccs5)CC4)c3[nH]2)cc1 | 0.983 ± 0.091
56 | Clc1ccc(C2(c3ccc(-c4cn[nH]c4)cc3)CCNCC2)cc1 | 0.77 ± 0.055

Row | SMILES | relative viability
57 | Cc1ccc([N+](=O)[O-])cc1S(=O)(=O)N(C)/N=C/c1cnc2ccc(Br)cn12 [PIK-75 Hydrochloride] | 0.101 ± 0.062
58 | C=CC(=O)Nc1cccc(Oc2nc(Nc3ccc(N4CCN(C)CC4)cc3)ncc2Cl)c1 | 0.82 ± 0.095
59 | O=C(CCCCCCC(=O)Nc1ccccc1)NO [Vorinostat; SAHA] | 0.868 ± 0.073
60 | CNC(=O)c1cc(COc2nnc(Nc3ccc(Cl)cc3)c3ccoc23)ccn1 [Telatinib (BAY 57-9352)] | 0.887 ± 0.073
61 | Nc1nc(N)c2nc(-c3cccc(O)c3)c(-c3cccc(O)c3)nc2n1 | 0.683 ± 0.014
62 | Nc1ccn([C@@H]2O[C@H](CO)[C@@H](O)[C@@H]2O)c(=O)n1 | 0.79 ± 0.088
63 | CNC(=O)c1cc(Oc2ccc(NC(=O)Nc3cc(C(C)(C)C)nn3-c3ccc4ncccc4c3)c(F)c2)ccn1 [DCC-2036 (Rebastinib)] | 1.35 ± 0.12
64 | N#Cc1ccc(C(c2ccc(C#N)cc2)n2cncn2)cc1 [Letrozole] | 0.7993 ± 0.0055
65 | Cc1ccc(NC(=O)c2cccc(N(C)C)c2)cc1NC(=O)c1ccc(O)cc1 | 1.02 ± 0.11
66 | O=C(Nc1c[nH]nc1-c1nc2ccc(CN3CCOCC3)cc2[nH]1)NC1CC1 | 0.663 ± 0.021
67 | Cn1cc(-c2ccc3nnc(Sc4ccc5ncccc5c4)n3n2)cn1 | 0.846 ± 0.079
68 | Nc1ncnc2c1c(-c1cnc3[nH]ccc3c1)nn2C1CCCC1 | 0.797 ± 0.071
69 | CCc1cccc(CC)c1NC(=O)N1Cc2[nH]nc(NC(=O)c3ccc(N4CCN(C)CC4)cc3)c2C1 | 0.91 ± 0.12
70 | O=C1NC(=O)/C(=C/c2ccc3c(c2)OC(F)(F)O3)S1 | 0.969 ± 0.17
71 | CC(C)(C)Cn1c(N)nc2ccc(-c3[nH]c(C(C)(C)C)nc3-c3ccc(F)cc3)nc21 | 0.933 ± 0.21
72 | CN(C)Cc1cccc(N=C(c2ccccc2)c2c(O)[nH]c3cc(C(N)=O)ccc23)c1 | 0.911 ± 0.16
73 | C#Cc1cccc(Nc2ncnc3cc(OCCOC)c(OCCOC)cc23)c1 | 0.823 ± 0.12
74 | O=c1ncn2nc(Sc3ccc(F)cc3F)ccc2c1-c1c(Cl)cccc1Cl | 0.867 ± 0.11
